# Results reported in PubChem BioAssay.
# Biological target: Torsin-1A-interacting protein 1 (Homo sapiens) (UniProt Q5JTV8)
# Experiment: compound microarray binding of lysate hLAP1 – cell lysate, small-molecule microarray, COS7 lysate, 635/667 nm fluorescence, primary screen (AID 1116)
# Conditions: 635 nm fluorescence, higher = more signal
# Torsin-1A-interacting protein 1 (Homo sapiens), sequence (Q5JTV8 whole entry, looked up): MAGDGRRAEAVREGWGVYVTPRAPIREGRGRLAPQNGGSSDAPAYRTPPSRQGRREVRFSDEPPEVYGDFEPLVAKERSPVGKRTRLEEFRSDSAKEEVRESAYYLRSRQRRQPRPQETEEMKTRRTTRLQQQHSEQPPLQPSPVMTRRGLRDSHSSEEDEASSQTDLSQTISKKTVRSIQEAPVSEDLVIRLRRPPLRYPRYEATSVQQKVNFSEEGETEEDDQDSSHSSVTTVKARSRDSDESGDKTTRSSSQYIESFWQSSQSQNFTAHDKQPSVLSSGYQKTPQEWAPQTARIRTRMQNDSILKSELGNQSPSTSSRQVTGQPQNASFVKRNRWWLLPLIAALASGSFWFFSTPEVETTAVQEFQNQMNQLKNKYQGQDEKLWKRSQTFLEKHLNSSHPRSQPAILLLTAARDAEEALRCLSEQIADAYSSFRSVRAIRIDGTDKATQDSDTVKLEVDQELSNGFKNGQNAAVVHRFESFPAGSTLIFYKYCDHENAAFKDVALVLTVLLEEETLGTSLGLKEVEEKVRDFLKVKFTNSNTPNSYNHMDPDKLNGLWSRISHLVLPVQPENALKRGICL
row,Structure (SMILES),composite z-score
1,Cc1nc2cc(Br)ccc2c(=O)n1Cc1cccc(O)c1,1.21
2,C=C[C@@H](C)[C@H](O)c1ccc(OCCO)cc1,-0.73
3,C=CCN1C(=O)[C@]2(O[C@H](CCO)[C@@H]([Si](C)(C)c3ccc(OC)cc3)[C@@H]2C)c2cc(NC(=O)c3ccc(OC)cc3)ccc21,0.336
4,CCOC(=O)C[C@H]1[C@H](OC(=O)c2cc3ccccc3oc2=O)[C@@H](NC(=O)c2ccc3ccccc3c2)c2cc(OCCCO)ccc2N1C(=O)Cc1ccc(OC)cc1,0.546
5,COc1ccc(C#Cc2ccc3c(c2)[C@]2(C(=O)N3)[C@H](c3ccc(OCCO)cc3)N3[C@H](c4ccccc4)[C@H](c4ccccc4)OC(=O)[C@H]3[C@@H]2C(=O)N2CCc3cc(OC)c(OC)cc3C2)cc1,0.168
6,COC(=O)c1c2oc(c1C(=O)OC)C(=O)N1CCC[C@H]1Cn1nncc1CN(Cc1ccccc1)C(=O)N[C@H](CO)CC2,-0.285
7,COC(=O)C(CC#Cc1ccc2c(c1)[C@]1(C(=O)N2)[C@H](c2ccc(O)cc2)N2[C@H](c3ccccc3)[C@H](c3ccccc3)OC(=O)[C@H]2[C@@H]1C(=O)N1CCCCCCC1)C(=O)OC,3.87
8,C=C[C@H](C)[C@H](OC(=O)Nc1ccc(OC)cc1)c1ccc(OCCO)cc1,-0.18
9,[N-]=[N+]=NC[C@H](Cc1ccccc1)NC(=O)c1ccccc1,0.363
10,COc1ccc([Si](C)(C)[C@H]2[C@H](CC(=O)N3Cc4ccccc4C[C@H]3CO)O[C@@]3(C(=O)N(Cc4ccc(N5C(=O)c6cccc7cccc5c67)cc4)c4ccccc43)[C@@H]2C)cc1,1.65
11,COc1ccc([Si](C)(C)[C@H]2[C@H](CC(=O)N3CCC[C@H]3CO)O[C@@]3(C(=O)N(Cc4ccc(N5CCC5=O)cc4)c4ccccc43)[C@@H]2C)cc1,1.53
12,C=CCNC(=O)[C@H]1[C@@H]2C(=O)O[C@@H](c3ccccc3)[C@@H](c3ccccc3)N2[C@@H](c2ccc(OCCO)cc2)[C@]12C(=O)Nc1ccc(C#CCNC(N)=O)cc12,0.311
13,C=CCC(OC(C)=O)[C@@H]1[C@@H](N(Cc2cccc3ccccc23)C(=O)Cc2ccc(F)cc2)c2cc(OCCCO)ccc2N1C(=O)c1ccc(-c2ccccc2)cc1 (some centres not stated),0.171
14,CC1CC/C=C\[C@H]2OC34C=CCN(CCN5CCOCC5)C(=O)[C@H]3N(C(C)CO)C(=O)[C@@H]4C2C(=O)O1 (some centres not stated),-0.719
15,C=CCN1C(=O)[C@]2(O[C@H](CCO)[C@@H]([Si](C)(C)c3ccc(OC)cc3)[C@@H]2C)c2cc(N3C(=O)COc4ccccc43)ccc21,-0.0988
16,CN(C)C(=O)[C@]1(CCS(=O)(=O)c2ccccc2)N=C(c2ccc(OCCCO)cc2)O[C@@H]1c1ccccc1,1
17,Cc1ccccc1C(O)C1C=CC2C(=O)NC(=O)C2N1Nc1ccc(Cl)cc1Cl (configuration not stated),1.56
18,O=C1c2ccccc2[C@](Cc2ccccc2I)(C(=O)NC2CC2)[C@H](c2ccc(CO)cc2)N1Cc1ccccc1C(F)(F)F,0.103
19,Cc1ccc(C(C)CC(O)C2C=CC3C(=O)N(c4ccccc4)C(=O)C3N2Nc2ccc(C#N)cc2)o1 (configuration not stated),1.16
20,COc1ccc([Si](C)(C)[C@H]2[C@H](CCO)O[C@@]3(C(=O)N(Cc4ccccc4)c4ccc(N5C(=O)c6ccccc6Oc6ccccc65)cc43)[C@@H]2C)cc1,0.323
21,COCCOC(=O)N1C(=O)[C@@]2(c3cc(C#CC4=CCCCC4)ccc31)[C@H](C(=O)N1CCCCCCC1)[C@H]1C(=O)O[C@H](c3ccccc3)[C@H](c3ccccc3)N1[C@@H]2c1ccc(OCCO)cc1,1.05
22,CC(C)[C@H]1NC(=O)[C@@]23C(=O)N[C@@H](Cc4ccccc4)C2[C@H](C)[C@@]2(C)O[C@H]2C3/C=C/C/C=C\CNC(=O)[C@H](Cc2ccccc2)NC1=O (some centres not stated),0.512
23,CC(C)=CCCC(C)=CC(O)C1C=CC2C(=O)N(c3ccccc3)C(=O)C2N1Nc1ccccc1F (configuration not stated),2.19
24,CC(C)C[C@@H]1NC(=O)CNC(=O)[C@@]23C(=O)N[C@@H](Cc4ccccc4)C2[C@H](C)[C@@]2(C)O[C@H]2C3/C=C/C/C=C\CNC1=O (some centres not stated),0.625
25,COC(=O)[C@@]1(Cc2ccc(F)cc2)[C@H]2c3cc(C(=O)N(C)C)n(Cc4ccc(O)c(OC)c4)c3C[C@H]2CN1C(=O)c1ccccc1,-0.105
26,C=C(COC)C(=O)CC[C@@H](OC(=O)c1cccnc1)c1ccccc1OCCO,0.519
27,CN(C)CCCNC(=O)[C@@H]1c2ccccc2C(=O)N(C2CCCCC2)[C@H]1c1ccc(CO)cc1,0.87
